In PubChem BioAssay (Tox21):
Records with an inconclusive call do not appear. Calls of active or inactive are those of the source. Calls follow the shape of the dose curve; as a rule, active = well fitted curve in the direction sought with a large enough effect in the repeat runs; inconclusive = weak or mixed curves; inactive = no such curve, though single readings can be large; an effect the other way counts as inactive or inconclusive.

How the values were obtained:
[1] = target: Cytochrome P450 2C19 (Homo sapiens) (UniProt P33261); assay: Cytochrome P450 Family 2 Subfamily C Member 19 (CYP2C19) small molecule antagonists: luciferase reporter qHTS assay (AID 1671197); also: nearly all actives have a fitted effect of over 65% in size; also: potency is read from the fitted curve at half-maximal effect
Method in brief: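 Inhibition of CYP2C19 was scored from loss of luminescence in a P450-Glo proluciferin substrate assay, NADPH-started and run 1 h at 37C, with ketoconazole as positive control.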

[2] = target: Cytochrome P450 1A2 (Homo sapiens) (UniProt P05177); assay: Cytochrome P450 Family 1 Subfamily A Member 2 (CYP1A2) small molecule antagonists: luciferase reporter qHTS assay (AID 1671199); also: series mostly up to about 120 µM; nearly all actives have a fitted effect of over 50% in size
Method in brief: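 Compounds were incubated with CYP1A2 and a luminogenic proluciferin substrate for 10 min at room temperature before the reaction was started with NADPH regeneration solution. After 1 h, detection reagent was added and light output, proportional to CYP activity, was recorded.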

[3] = target: Voltage-gated inwardly rectifying potassium channel KCNH2 (Homo sapiens) (UniProt Q12809); assay: Human Ether-a-go-go-Related Gene (hERG) channel small molecule antagonists: fluorescence cell-based qHTS assay (AID 1671200);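 also: hERG-expressing U2OS cells given a thallium stimulus after FluxOR II dye loading; series mostly up to about 77 µM; nearly all actives have a fitted effect of over 50% in size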
Method in brief: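 Cell line hERG-U2OS; dye FluxOR II, 1 h RT dark; Tl+ stimulus; ex 480/em 540 nm, read each second for 2 min.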

[4] = target: Cytochrome P450 3A4 (Homo sapiens) (UniProt P08684); assay: Cytochrome P450 Family 3 Subfamily A Member 4 (CYP3A4) small molecule antagonists: luciferase reporter qHTS assay (AID 1671201); also: series mostly up to about 120 µM; nearly all actives have a fitted effect of over 50% in size
Method in brief: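 Room-temperature assay throughout: 10 min compound–enzyme/substrate preincubation, 1 h reaction after NADPH regeneration solution, 20 min detection. Luciferin formed from proluciferin substrate is quantified by luminescence.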

Measured: Potency

Sequence of Cytochrome P450 2C19 (Homo sapiens) (P33261 whole entry, looked up): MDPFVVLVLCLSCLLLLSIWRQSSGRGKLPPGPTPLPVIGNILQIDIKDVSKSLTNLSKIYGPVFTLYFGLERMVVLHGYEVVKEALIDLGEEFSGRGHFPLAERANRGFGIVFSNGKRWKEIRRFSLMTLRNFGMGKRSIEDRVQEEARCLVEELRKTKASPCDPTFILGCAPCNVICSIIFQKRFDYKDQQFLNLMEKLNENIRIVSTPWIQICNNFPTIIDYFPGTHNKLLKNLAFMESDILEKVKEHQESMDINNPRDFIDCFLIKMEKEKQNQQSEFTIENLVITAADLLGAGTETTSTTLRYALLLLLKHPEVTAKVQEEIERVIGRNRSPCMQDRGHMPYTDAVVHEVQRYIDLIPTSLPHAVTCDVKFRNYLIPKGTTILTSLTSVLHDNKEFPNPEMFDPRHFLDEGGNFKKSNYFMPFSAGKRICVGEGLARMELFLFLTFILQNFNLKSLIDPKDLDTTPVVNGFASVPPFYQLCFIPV
Sequence of Cytochrome P450 1A2 (Homo sapiens) (P05177 whole entry, looked up): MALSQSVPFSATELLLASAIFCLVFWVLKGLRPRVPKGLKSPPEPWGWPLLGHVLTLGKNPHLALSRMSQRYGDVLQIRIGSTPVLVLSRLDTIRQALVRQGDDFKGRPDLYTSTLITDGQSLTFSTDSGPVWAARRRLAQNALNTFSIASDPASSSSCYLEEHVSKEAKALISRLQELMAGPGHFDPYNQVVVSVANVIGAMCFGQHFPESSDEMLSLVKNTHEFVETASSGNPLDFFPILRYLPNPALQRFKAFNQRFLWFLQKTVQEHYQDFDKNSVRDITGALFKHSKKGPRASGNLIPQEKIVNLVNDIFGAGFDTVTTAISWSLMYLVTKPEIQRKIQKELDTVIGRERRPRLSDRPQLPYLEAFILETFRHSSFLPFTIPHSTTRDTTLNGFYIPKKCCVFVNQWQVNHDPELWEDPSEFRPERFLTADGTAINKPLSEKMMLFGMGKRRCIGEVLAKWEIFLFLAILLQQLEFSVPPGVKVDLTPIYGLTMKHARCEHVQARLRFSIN
Sequence of Voltage-gated inwardly rectifying potassium channel KCNH2 (Homo sapiens) (Q12809 whole entry, looked up): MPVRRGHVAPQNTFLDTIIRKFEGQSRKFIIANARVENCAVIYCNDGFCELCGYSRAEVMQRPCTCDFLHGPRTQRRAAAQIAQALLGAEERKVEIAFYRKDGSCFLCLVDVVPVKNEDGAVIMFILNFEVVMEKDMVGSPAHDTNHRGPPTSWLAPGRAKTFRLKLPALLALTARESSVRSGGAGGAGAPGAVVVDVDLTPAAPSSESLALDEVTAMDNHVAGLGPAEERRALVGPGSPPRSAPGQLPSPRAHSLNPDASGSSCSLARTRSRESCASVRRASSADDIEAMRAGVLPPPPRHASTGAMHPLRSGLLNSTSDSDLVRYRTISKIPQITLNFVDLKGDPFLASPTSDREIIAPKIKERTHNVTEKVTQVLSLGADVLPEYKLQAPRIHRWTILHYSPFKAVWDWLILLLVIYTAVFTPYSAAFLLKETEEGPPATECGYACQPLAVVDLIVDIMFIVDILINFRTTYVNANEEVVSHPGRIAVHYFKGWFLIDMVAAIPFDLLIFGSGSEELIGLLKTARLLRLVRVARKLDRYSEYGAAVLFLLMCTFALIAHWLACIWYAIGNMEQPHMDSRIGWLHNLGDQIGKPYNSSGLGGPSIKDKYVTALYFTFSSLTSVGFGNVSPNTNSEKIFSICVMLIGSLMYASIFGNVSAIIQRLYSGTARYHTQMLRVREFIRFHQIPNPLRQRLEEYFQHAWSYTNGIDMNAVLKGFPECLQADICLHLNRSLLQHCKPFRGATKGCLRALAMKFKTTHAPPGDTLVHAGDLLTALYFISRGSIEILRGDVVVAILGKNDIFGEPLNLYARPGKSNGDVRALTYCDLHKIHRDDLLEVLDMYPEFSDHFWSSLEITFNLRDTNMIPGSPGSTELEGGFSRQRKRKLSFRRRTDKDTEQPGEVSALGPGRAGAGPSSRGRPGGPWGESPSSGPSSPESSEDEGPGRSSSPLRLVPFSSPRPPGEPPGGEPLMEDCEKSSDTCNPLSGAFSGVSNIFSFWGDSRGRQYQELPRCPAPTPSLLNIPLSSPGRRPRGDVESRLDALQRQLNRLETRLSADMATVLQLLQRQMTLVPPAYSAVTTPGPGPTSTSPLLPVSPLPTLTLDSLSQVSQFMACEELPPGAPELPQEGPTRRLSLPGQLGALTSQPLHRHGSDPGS
Sequence of Cytochrome P450 3A4 (Homo sapiens) (P08684 whole entry, looked up): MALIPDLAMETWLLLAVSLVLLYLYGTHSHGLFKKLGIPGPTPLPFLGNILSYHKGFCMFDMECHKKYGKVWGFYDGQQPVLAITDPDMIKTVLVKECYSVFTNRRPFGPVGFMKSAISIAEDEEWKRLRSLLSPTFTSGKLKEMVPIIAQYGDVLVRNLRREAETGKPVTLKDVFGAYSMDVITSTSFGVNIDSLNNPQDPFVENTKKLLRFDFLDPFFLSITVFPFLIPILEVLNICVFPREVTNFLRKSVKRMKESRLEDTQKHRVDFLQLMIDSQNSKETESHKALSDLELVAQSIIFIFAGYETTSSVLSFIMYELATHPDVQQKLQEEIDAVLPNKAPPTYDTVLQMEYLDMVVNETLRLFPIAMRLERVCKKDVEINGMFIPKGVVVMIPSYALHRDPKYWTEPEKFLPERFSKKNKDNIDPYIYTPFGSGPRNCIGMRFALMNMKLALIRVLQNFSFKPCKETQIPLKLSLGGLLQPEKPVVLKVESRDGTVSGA

CCC(C)CCCC(C)(C)O (stereo unspecified)
inactive: [1] | [2] | [3] | [4]

O=C(O)COCC(=O)O
inactive: [1] | [2] | [3] | [4]

CCCc1ccc(OC)cc1
active: [1] 63.7 µM
inactive: [3] | [4]

CC(C)NC(=O)c1ccccc1N
inactive: [1] | [3]

CC(C(=O)O)c1ccc2c(c1)Cc1cccnc1O2 (stereo unspecified)
inactive: [1] | [2] | [3] | [4]

OCCCO
inactive: [1] | [2] | [3] | [4]
